Source: PubChem BioAssay (NCATS)
Unmarked numbers belong to inactive results. Inconclusive results are not listed. Calls of active or inactive are those of the source. Unless noted, calls follow the shape of the dose curve; as a rule, active = well fitted curve in the direction sought with a large enough effect; inconclusive = small, poorly fitted or top-dose-only effect, or another doubt; inactive = no such curve, though single readings can be large; an effect the other way counts as inactive or inconclusive.

Columns and labels:
[1] = AP1 Signaling Pathway (AID 357; active = well fitted curve in either direction with a large enough effect, not every such curve was filed as active;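 also: ME-180 reporter cells stimulated with EGF at its EC50 level; % is scaled to controls: 0 for no effect and ±100 for the full control effect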); details: ME-180 AP-1-bla reporter, EGF-induced, beta-lactamase ratio, 5 h; at 7.69 µM (top of the series) unless noted
Summary of the method: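 AP-1-bla ME-180 cells, Opti-MEM + 0.5% dialyzed FBS, plated overnight 37 °C. Cpd titration + EC50 EGF, 5 h 37 °C. CCF4 2.5 h RT; ex 405, em 460/530 ratio → %activity, AC50.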

[2] = target: Cytochrome P450 1A2 (Homo sapiens) (UniProt P05177); experiment: p450-cyp1a2 (AID 410; calls by dose curve; also: potency is read from the fitted curve at half-maximal effect)
Summary of the method: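 Read-out is luminescence from luciferin produced by CYP1A2 demethylation of Luciferin-ME (100uM, at Km). Detection reagent stopped the 60 min NADPH-dependent reaction; signals were normalized to 57 uM furafylline.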

[3] = NFAT Signaling Pathway (AID 444; active = well fitted curve in either direction with a large enough effect, not every such curve was filed as active;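 also: carbachol stimulus at about its EC50 of 1 µM final; % is scaled to controls: 0 for no effect and ±100 for the full control effect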); details: Jurkat NFAT-bla M1, carbachol, beta-lactamase ratio, 5 h; at 7.69 µM (top of the series) unless noted
Summary of the method: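 Jurkat cells carrying an NFAT-driven β-lactamase reporter and co-transfected muscarinic M1 receptor were treated with compound plus carbachol (1 uM final, an EC50 level) for 5 h at 37 °C. CCF4 loading followed for 1 h at RT; 460/530 nm ratio gave %activity.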

[4] = Stat Signaling Pathway (AID 446; active = well fitted curve in either direction with a large enough effect, not every such curve was filed as active;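 also: ME-180 cervical cancer cells given 40 pM IL-6 alongside compound; SIE-controlled beta-lactamase reporter measured as 460/530 nm FRET emission ratio; % is scaled to controls: 0 for no effect and ±100 for the full control effect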)
Summary of the method: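 Compound effects on IL-6-induced STAT reporter activity were measured in ME-180 cells. After overnight culture, cells were co-treated with 40 pM IL-6 for 5 hrs before beta-lactamase substrate loading at room temperature.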

[5] = target: Glucocorticoid receptor (Homo sapiens) (UniProt P04150); experiment: GR-EFC Redistribution (AID 451; calls by dose curve; also: potency is read from the fitted curve at half-maximal effect); details: CHO-K1 GR-EFC translocation, beta-gal luminescence, 2 h
Summary of the method: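 CHO-K1 cells stably expressing nuclear-localized β-gal enzyme acceptor and GR fused C-terminally to the enzyme donor fragment; ligand-driven nuclear translocation restores β-gal by complementation. Compounds titrated up to 46 uM final, 2 h at 37 °C; luminescence read.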

[6] = target: Mitogen-activated protein kinase 10 (Mus musculus) (UniProt Q61831); experiment: JNK3 AlphaScreen Assay (AID 530; active = well fitted curve in either direction with a large enough effect, not every such curve was filed as active;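 also: kinase came from lysate of stimulated human HepG2 cells; signal reports phosphorylation of biotinylated GST-cJun 1-79 at Ser73 with 10 µM ATP; % is scaled to controls: 0 for no effect and ±100 for the full control effect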)
Summary of the method: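 Biotinylated GST-cJun(1-79) served as substrate for JNK3 in HepG2 lysates stimulated with IL-1beta and TNF-alpha. ATP was 10 uM final, pH 7.6. Ser73 phosphorylation was quantified by AlphaScreen (680 nm excitation).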

[7] = target: Cytochrome P450 2C9 (Homo sapiens) (UniProt P11712); experiment: qHTS Assay for Inhibitors and Substrates of Cytochrome P450 2C9 (AID 883); also: potency is read from the fitted curve at half-maximal effect; nearly all actives have a fitted effect of over 60% in size
Summary of the method: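 Human CYP2C9 (10nM) hydroxylated Luciferin-H (100uM, at its KM) to luciferin in 25mM KPO4. Compound was preincubated 10 min at 37C, then NADPH regeneration started a 60 min reaction at 37C. Luminescence was read after detection reagent, normalized to 57uM sulphaphenazole.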

[8] = target: Cytochrome P450 3A4 (Homo sapiens) (UniProt P08684); experiment: qHTS Assay for Activators of Cytochrome P450 3A4 (AID 885); also: nearly all actives have a fitted effect of over 65% in size
Summary of the method: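 CYP3A4 activity: Luciferin-PPXE O-dealkylation, 25uM substrate, 200mM KPO4, RT throughout. Read-out is luciferase luminescence; higher values reflect activation.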

[9] = target: Cytochrome P450 2D6 (Homo sapiens) (UniProt P10635); experiment: qHTS Assay for Inhibitors and Substrates of Cytochrome P450 2D6 (AID 891); also: potency is read from the fitted curve at half-maximal effect; nearly all actives have a fitted effect of over 60% in size
Summary of the method: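 Luminescent read-out of luciferin formed by 5 nM human CYP2D6 demethylating 30 uM Luciferin-ME EGE (Km level) over 60 min at room temperature after NADPH regeneration addition. Data normalized to full inhibition by 1.43 uM quinidine.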

[10] = target: Dual specificity protein kinase CLK4 (Homo sapiens) (UniProt Q9HAZ1); experiment: qHTS Assay for Inhibitors of CDC-like Kinase 4 (Kinase-Glo Assay) (AID 1770); also: nearly all actives have a fitted effect of over 65% in size; also: potency is read from the fitted curve at half-maximal effect
Summary of the method: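 Inhibition was judged from remaining ATP, measured by Ultra-Glo luciferase bioluminescence after Clk4 (25 nM) had acted on RS peptide at 1 uM ATP for 4.5 hours, room temperature.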

[11] = target: Dual specificity protein kinase CLK4 (Homo sapiens) (UniProt Q9HAZ1); experiment: qHTS Assay for Inhibitors of CDC-like Kinase 4 (ADP-Glo Assay) (AID 1771); also: nearly all actives have a fitted effect of over 70% in size; also: potency is read from the fitted curve at half-maximal effect
Summary of the method: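 In this ADP-Glo format, 1 uM ATP and 100 uM RS peptide served as substrates for 25 nM Clk4 in Mg2+/EGTA/DTT/Triton buffer; reactions ran 1 hr at room temperature before luminescent ADP quantification.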

[12] = target: Dual specificity protein kinase CLK4 (Homo sapiens) (UniProt Q9HAZ1); experiment: qHTS Assay for Inhibitors of CDC-like Kinase 4 (ADP-FP Assay) (AID 1795);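 also: recombinant human CLK4 phosphorylating RS repeat peptide at 1 µM ATP; % is scaled to controls: 0 for no effect and ±100 for the full control effect; nearly all actives have a fitted effect of over 60% in size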
Summary of the method: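 Inhibition of ADP formation by 6.25 nM Clk4 is measured using 1 uM ATP and 100 uM RS repeat peptide over one hour. Produced ADP displaces a fluorescent tracer from antibody, lowering polarization.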

[13] = target: Ubiquitin carboxyl-terminal hydrolase 1 (Homo sapiens) (UniProt O94782); experiment: Inhibitors of USP1/UAF1: Pilot qHTS (AID 504865); also: nearly all actives have a fitted effect of over 35% in size; also: potency is read from the fitted curve at half-maximal effect
Summary of the method: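 Kinetic fluorescence assay: 1nM USP1/UAF1, 15 min compound preincubation, then 150nM Ub-Rho; 480/540 nm.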

[14] = target: Lysosomal acid glucosylceramidase (Homo sapiens) (UniProt P04062); experiment: Glucocerebrosidase-p2 (AID 348; in the data active = potency below about 10 µM; also: potency is read from the fitted curve at half-maximal effect); details: purified GBA, blue fluorogenic substrate, 40 min
Summary of the method: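 Normal human glucocerebrosidase (0.2 nM) with blue fluorogenic substrate (80 uM final) in citrate/phosphate pH 5.9 with 10mM sodium taurocholate, 0.01% tween-20; 40 min RT, NaOH/glycine stop; fluorescence Ex 365/Em 440; AC50 from a titration from 0.6 nM upwards.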

[15] = target: Glucocorticoid receptor (Homo sapiens) (UniProt P04150); experiment: GR-GFP Redistribution (AID 450;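 active = compounds whose dose series gives a full or clear partial fitted curve of increased nuclear translocation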; also: potency is read from the fitted curve at half-maximal effect); details: U2OS GR-GFP nuclear translocation, laser cytometry, 2 h
[16] = target: 3',5'-cyclic-AMP phosphodiesterase 4B (Homo sapiens) (UniProt Q07343); experiment: qHTS Assay for Inhibitors of PDE-IV (AID 607; active = well fitted activation curve with a large enough effect in the main read-out, with a control signal flat, not every such curve was filed as active; also: % of control where 0% means no effect)
Summary of the method: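 ACTOne HEK293 cells carry a modified cAMP-gated CNG channel and express endogenous PDE4; plated 1000 cells/well, compounds up to 22.9 uM final. Membrane-potential dye fluorescence (ex 535/em 590) was read; parental cells received 10 uM forskolin + 100 uM RO 20-1724.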

[17] = target: Cytochrome P450 3A4 (Homo sapiens) (UniProt P08684); experiment: qHTS Assay for Inhibitors and Substrates of Cytochrome P450 3A4 (AID 884); also: potency is read from the fitted curve at half-maximal effect; nearly all actives have a fitted effect of over 50% in size
Summary of the method: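 Luminescent readout of luciferin produced by CYP3A4 (20 nM) dealkylation of Luciferin-PPXE, 25 uM (its KM). NADPH-driven reaction ran 60 min at RT after 10 min compound preincubation; data scaled to 57 uM ketoconazole as 100% inhibition.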

[18] = qHTS Assay for Identification of Small Molecule Agonists for Hypoxia Response Element Signaling Pathway (AID 914; active = well fitted activation curve with a large enough effect in the signal ratio, with a control signal flat, not every such curve was filed as active; the % refers to the signal ratio; also: potency is read from the fitted curve at half-maximal effect; as to activation: % of control where 0% means no effect); details: ME-180 (cervical carcinoma) HRE-bla reporter, beta-lactamase ratio, CoCl2, 17 h; activation: hits give high values
Summary of the method: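 AC50 values come from titration-series %Activity, taken as the 460/530nm ratio of CCF4 fluorescence (excitation 405nm). CellSensor HRE-bla ME-180 cells were treated 17 hours at 37 C with compound plus an EC50 level of CoCl2.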

[19] = target: Cytochrome P450 2C19 (Homo sapiens) (UniProt P33261); experiment: qHTS Assay for Inhibitors and Substrates of Cytochrome P450 2C19 (AID 899); also: potency is read from the fitted curve at half-maximal effect; nearly all actives have a fitted effect of over 60% in size
Summary of the method: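 Human CYP2C19 (5nM) with Luciferin-H EGE at 10uM (its KM) in 50mM KPO4 was preincubated with compound for 10 min at 37C. NADPH regeneration started a 60 min 37C reaction. Luciferin was read by luminescence, normalized to 57uM ketoconazole.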

Cytochrome P450 3A4 (Homo sapiens), sequence (P08684 whole entry, looked up): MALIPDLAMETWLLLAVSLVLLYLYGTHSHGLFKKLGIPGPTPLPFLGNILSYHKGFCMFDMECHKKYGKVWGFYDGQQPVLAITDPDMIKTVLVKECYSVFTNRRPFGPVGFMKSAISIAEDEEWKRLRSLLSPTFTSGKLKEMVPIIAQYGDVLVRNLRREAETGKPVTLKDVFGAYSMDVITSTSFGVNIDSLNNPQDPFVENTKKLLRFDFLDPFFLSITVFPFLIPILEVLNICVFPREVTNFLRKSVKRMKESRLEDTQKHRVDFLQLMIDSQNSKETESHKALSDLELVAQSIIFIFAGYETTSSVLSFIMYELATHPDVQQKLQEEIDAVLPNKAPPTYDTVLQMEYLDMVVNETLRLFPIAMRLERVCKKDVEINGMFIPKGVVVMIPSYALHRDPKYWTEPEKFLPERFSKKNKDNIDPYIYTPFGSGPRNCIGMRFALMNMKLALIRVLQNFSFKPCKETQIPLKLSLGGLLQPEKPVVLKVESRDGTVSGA
Ubiquitin carboxyl-terminal hydrolase 1 (Homo sapiens), sequence (O94782 whole entry, looked up): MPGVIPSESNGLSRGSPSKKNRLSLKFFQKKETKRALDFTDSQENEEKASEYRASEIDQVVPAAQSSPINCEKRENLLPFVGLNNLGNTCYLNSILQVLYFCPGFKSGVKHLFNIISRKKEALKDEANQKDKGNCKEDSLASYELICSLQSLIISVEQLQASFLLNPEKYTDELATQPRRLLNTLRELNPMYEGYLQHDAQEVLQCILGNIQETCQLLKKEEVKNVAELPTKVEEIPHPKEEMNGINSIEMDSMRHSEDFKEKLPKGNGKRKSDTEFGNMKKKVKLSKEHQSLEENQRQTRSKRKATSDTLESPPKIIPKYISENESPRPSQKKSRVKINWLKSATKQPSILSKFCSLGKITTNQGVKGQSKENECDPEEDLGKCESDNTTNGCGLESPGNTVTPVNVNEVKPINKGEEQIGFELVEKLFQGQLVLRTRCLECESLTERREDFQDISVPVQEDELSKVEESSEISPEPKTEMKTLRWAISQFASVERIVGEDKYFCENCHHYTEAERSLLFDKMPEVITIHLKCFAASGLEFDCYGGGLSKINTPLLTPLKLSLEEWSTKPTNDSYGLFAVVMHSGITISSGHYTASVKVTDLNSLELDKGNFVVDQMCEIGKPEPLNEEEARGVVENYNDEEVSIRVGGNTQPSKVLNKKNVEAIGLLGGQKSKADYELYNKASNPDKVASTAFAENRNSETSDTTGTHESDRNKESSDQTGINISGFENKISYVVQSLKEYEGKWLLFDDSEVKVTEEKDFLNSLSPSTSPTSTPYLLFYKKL
Cytochrome P450 2C9 (Homo sapiens), sequence (P11712 whole entry, looked up): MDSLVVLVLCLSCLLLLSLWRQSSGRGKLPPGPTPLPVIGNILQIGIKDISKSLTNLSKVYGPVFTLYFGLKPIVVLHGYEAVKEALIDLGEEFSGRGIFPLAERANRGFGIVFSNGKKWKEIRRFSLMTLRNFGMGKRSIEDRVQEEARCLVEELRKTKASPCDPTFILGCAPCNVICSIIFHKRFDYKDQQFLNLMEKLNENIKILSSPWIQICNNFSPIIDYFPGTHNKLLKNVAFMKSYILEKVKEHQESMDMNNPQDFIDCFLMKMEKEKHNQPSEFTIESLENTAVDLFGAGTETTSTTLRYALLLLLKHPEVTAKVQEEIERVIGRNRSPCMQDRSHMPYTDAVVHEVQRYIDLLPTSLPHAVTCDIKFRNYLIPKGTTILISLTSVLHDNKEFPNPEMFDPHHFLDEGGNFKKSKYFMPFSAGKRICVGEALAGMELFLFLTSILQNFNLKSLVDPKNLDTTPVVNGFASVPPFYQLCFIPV
3',5'-cyclic-AMP phosphodiesterase 4B (Homo sapiens), sequence (Q07343 whole entry, looked up): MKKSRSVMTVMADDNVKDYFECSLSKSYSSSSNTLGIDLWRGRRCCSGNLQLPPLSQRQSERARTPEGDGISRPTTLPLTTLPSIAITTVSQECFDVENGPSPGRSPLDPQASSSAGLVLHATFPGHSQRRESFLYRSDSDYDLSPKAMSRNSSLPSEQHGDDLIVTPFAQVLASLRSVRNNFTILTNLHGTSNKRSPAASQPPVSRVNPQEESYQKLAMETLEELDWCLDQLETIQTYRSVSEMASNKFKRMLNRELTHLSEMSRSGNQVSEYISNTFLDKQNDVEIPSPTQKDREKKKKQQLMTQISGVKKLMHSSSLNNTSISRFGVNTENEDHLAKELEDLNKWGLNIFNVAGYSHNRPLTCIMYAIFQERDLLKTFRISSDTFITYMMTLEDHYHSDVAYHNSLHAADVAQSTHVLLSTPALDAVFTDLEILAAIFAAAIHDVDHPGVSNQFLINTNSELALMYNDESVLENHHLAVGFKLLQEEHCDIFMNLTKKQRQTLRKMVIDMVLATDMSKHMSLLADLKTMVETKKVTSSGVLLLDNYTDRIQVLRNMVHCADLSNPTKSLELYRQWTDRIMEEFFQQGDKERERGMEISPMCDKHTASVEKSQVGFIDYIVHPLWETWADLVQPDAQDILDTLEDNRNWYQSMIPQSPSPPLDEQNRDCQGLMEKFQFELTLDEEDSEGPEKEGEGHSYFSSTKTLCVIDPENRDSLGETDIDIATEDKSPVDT
Glucocorticoid receptor (Homo sapiens), sequence (P04150 whole entry, looked up, the tested form may be a part): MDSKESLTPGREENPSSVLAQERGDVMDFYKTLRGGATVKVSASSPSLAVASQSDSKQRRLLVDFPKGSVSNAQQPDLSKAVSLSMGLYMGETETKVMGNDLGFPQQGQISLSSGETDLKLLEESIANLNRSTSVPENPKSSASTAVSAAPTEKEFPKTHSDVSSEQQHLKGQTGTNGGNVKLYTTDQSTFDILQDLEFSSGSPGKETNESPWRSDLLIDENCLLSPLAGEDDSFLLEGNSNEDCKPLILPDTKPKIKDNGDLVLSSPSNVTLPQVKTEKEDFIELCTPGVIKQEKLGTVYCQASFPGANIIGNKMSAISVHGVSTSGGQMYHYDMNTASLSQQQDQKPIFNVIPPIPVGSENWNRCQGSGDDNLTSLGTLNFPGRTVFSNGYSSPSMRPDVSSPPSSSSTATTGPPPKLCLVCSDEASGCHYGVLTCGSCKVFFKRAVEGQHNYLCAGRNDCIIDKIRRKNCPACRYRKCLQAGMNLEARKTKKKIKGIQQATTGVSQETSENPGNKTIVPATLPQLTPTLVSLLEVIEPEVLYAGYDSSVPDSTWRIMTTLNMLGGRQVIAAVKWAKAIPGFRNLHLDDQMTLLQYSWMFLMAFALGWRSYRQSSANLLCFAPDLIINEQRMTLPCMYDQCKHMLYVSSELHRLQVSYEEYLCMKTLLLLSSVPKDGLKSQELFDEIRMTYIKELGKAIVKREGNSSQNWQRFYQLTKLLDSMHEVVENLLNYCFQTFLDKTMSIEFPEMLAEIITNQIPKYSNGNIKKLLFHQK
Cytochrome P450 1A2 (Homo sapiens), sequence (P05177 whole entry, looked up): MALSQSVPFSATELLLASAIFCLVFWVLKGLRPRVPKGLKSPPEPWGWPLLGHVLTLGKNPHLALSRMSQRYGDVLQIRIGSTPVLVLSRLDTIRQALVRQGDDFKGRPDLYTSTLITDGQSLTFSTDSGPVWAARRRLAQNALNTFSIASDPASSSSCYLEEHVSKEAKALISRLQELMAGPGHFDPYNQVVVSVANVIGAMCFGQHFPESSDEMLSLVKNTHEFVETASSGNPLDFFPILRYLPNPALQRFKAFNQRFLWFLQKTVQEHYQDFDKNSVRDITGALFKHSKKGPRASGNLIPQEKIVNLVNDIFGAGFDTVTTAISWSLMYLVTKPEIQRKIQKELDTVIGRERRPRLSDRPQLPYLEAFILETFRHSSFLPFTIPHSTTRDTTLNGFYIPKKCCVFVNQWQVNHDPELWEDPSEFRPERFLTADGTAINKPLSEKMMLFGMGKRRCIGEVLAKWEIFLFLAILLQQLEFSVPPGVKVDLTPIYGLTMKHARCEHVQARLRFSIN
Dual specificity protein kinase CLK4 (Homo sapiens), sequence (Q9HAZ1 whole entry, looked up): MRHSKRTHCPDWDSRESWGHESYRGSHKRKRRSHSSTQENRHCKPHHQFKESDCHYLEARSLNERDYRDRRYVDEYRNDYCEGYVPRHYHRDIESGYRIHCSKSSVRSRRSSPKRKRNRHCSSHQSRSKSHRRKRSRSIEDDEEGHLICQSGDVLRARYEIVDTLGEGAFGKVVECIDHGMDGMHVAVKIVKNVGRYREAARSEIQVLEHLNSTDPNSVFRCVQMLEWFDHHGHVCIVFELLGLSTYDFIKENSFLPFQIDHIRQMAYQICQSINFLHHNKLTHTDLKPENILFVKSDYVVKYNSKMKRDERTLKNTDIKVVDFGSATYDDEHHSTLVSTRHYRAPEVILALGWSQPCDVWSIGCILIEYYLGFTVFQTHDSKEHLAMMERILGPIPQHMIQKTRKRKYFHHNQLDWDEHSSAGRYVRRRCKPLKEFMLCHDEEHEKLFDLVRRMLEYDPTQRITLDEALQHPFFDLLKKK
Lysosomal acid glucosylceramidase (Homo sapiens), sequence (P04062 whole entry, looked up): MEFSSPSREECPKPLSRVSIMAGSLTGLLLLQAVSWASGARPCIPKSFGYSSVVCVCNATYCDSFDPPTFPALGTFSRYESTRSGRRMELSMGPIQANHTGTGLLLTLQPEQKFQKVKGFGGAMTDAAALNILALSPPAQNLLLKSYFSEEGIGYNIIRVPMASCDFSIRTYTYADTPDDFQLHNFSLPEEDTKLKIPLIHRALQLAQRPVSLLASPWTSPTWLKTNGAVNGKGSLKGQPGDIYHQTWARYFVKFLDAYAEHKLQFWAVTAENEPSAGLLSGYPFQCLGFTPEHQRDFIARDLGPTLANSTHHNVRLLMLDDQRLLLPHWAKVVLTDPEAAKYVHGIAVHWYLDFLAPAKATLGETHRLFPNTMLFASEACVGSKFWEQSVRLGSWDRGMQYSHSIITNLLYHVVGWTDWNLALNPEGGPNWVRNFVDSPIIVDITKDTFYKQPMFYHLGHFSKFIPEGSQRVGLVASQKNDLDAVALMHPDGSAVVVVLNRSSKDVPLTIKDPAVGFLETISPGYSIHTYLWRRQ

SMILES | activity change, negative = inhibition [1] | Potency [2] | activity change, negative = inhibition [3] | outcome [4] | Potency [5] | Potency [6] | Potency [7] | outcome [8] | Potency [9] | Potency [10] | Potency [11] | Potency [12] | Potency [13] | Potency [14] | Potency [15] | Potency [16] | Potency [17] | activation [18] | Potency [18] | Potency [19]
CCNc1ncc2nc(CCc3ccccc3)c(=O)n(CCC#N)c2n1 | -12.2% | 3.98 µM (active) | -10.7% | inactive | > 46 µM | inactive | 6.31 µM (active) | inactive | 0.158 µM (active) | inactive | inactive | inactive | inactive |  |  |  |  |  |  | 
COCCn1c(=O)c(-c2ccccc2)nc2cnc(Oc3cccc(Cl)c3)nc21 |  | 1 µM (active) | -9.21% | inactive | > 46 µM | inactive | 0.501 µM (active) | inactive |  | inactive | inactive | inactive | inactive | > 11.4 µM |  |  |  |  |  | 
COc1ccccc1CNc1cc(-c2ccccc2CN(C)C)ncn1 | 4.71% |  |  |  | > 46 µM | inactive |  |  |  | inactive | inactive | inactive | inactive |  | > 46 µM |  |  |  |  | 
COc1ccccc1CNc1cc(-c2cccnc2)ncn1 | -4.39% | 1 µM (active) | -5.01% | inactive | > 46 µM | inactive |  | inactive | 5.01 µM (active) | 25.1 µM (active) | 31.6 µM (active) |  | inactive | > 11.4 µM | > 46 µM | inactive | 0.631 µM (active) |  |  | 
COc1cccc(-c2nc(NCc3cccnc3)c3ccccc3n2)c1 | -1.11% | 0.158 µM (active) | 27.1% | inactive | > 46 µM | inactive |  | inactive |  | 25.1 µM (active) | 17.8 µM (active) |  |  |  |  |  | 2 µM (active) | -25.6% |  | 
Cc1cnc(CNc2ncnc3ccc(-c4ccccc4C)cc23)cn1 | -14.7% | 6.31 µM (active) | -7.95% | inactive | > 46 µM |  |  | inactive |  | 28.2 µM (active) | 25.1 µM (active) |  | inactive |  | > 46 µM | inactive | 3.98 µM (active) |  |  | 
O=c1c(-c2ccccc2)nc2cnc(N3CCOCC3)nc2n1CCc1ccccc1 |  | 12.6 µM (active) |  |  | > 46 µM |  | 7.94 µM (active) | inactive |  | inactive |  | inactive | inactive |  | > 9.22 µM |  |  |  | 3.16 µM (active) | 
Cc1ccccc1-c1ccc2ncnc(-n3ccnc3)c2c1 |  | 0.794 µM (active) |  |  | > 46 µM | inactive |  | inactive |  | 7.94 µM (active) | 7.08 µM (active) |  | inactive | > 11.4 µM | > 46 µM |  | 0.501 µM (active) |  |  | 2 µM (active)
Clc1ccccc1-c1ccc2ncnc(NCCN3CCOCC3)c2c1 |  | 5.01 µM (active) | 13.8% | inactive | > 46 µM | inactive |  | inactive |  | 28.2 µM (active) | 25.1 µM (active) |  | inactive |  | > 46 µM |  | 5.01 µM (active) |  |  | 
FC(F)(F)c1ccccc1-c1nc(NCc2cccnc2)c2ccccc2n1 | 5.72% | 2 µM (active) | 3.45% | inactive | > 46 µM | inactive |  | inactive |  |  | inactive | inactive | 12.6 µM (active) | > 11.4 µM | > 46 µM |  | 2 µM (active) |  |  | 3.98 µM (active)
N#Cc1ccccc1-c1ccc2ncnc(NCc3cccnc3)c2c1 | -14.7% |  | 17.5% | inactive | > 46 µM |  |  | inactive |  | 3.16 µM (active) | 5.01 µM (active) |  | inactive | > 11.4 µM | > 46 µM |  |  |  |  | 
CN1CCN(c2ncnc3ccc(-c4cccc(C#N)c4)cc23)CC1 | -0.311% | 1.26 µM (active) | -4.66% | inactive | > 46 µM | inactive |  | inactive |  | 15.8 µM (active) | 15.8 µM (active) |  | inactive |  | > 46 µM |  |  |  |  | 
COc1cccc(-c2cncnc2NCCN2CCOCC2)c1 | 24.4% | 15.8 µM (active) |  | inactive | > 46 µM | inactive |  | inactive |  | inactive | inactive |  | inactive | > 11.4 µM |  | inactive |  |  | 2.51 µM (active) | 
COc1ccccc1-c1ccc2ncnc(N3CCNCC3)c2c1 | 4.97% |  | 5.04% | inactive | > 46 µM | inactive |  |  |  | 4.47 µM (active) | 14.1 µM (active) |  | inactive | > 11.4 µM | > 46 µM |  |  |  |  | 
